# Laboratory results from PubChem BioAssay (NCATS).
# “And” between values parts separate entries of the source, which are not always exact repeats. Equal values may be shown once. Inconclusive results are not listed. The source made the active and inactive calls. Unless noted, no rule for the calls is given here.
# What was measured:
# [1] = qHTS Assay for Identifying Gametocytocidal Compounds (AID 743244; active = well fitted curve in the direction sought with a large enough effect; an effect the other way counts as inactive or inconclusive; also: potency is read from the fitted curve at half-maximal effect;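 as to max response: % is scaled to controls: 0 for no effect and ±100 for the full control effect; actives lower the fluorescent signal which means gametocytes are killed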); settings: P. falciparum 3D7 stage III-V gametocytes, alamarBlue, 72 h; max response: stronger effect = lower value
# Method in brief: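 Stage III-V P. falciparum 3D7 gametocytes, 20,000 per well, were exposed to compounds for 72 h at 37C, 5% CO2. AlamarBlue was then added for 24 h and viability was read as fluorescence at Ex 525/Em 598 nm.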
# [2] = qHTS profiling of the MIPE4 collection as inhibitors of Plasmodium falciparum (3D7) proliferation (AID 743344);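 also: scaled between DMSO vehicle wells and 0.29 µM artemisinin as full inhibition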; settings: P. falciparum 3D7 in erythrocytes, SYBR Green DNA fluorescence, 72 h; at 28.5 µM (top of the series) unless noted
# Method in brief: (§1)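 Erythrocytes infected with P. falciparum (0.3% parasitemia, 2.5% hematocrit) incubated with compounds 72 h at 37 C, 5% CO2. Lysis with saponin/Triton buffer containing SYBR Green I, overnight at room temperature in the dark; DNA fluorescence (485/535 nm) normalised to 0.29 uM artemisinin and DMSO.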
# [3] = qHTS profiling of the MIPE4 collection as inhibitors of Plasmodium falciparum (DD2) proliferation (AID 743345); settings: P. falciparum Dd2 in erythrocytes, SYBR Green DNA, 72 h; at 28.5 µM (top of the series) unless noted
# Method in brief: as §1
# [4] = qHTS profiling of the MIPE4 collection as inhibitors of Plasmodium falciparum (DD2) proliferation (Rep 2) (AID 743346); settings: P. falciparum Dd2 in erythrocytes, SYBR Green DNA, 72 h; at 28.5 µM (top of the series) unless noted
# Method in brief: as §1
# [5] = qHTS profiling of the MIPE4 collection as inhibitors of Plasmodium falciparum (HB3) proliferation (AID 743347);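 also: plate controls were DMSO vehicle wells for no effect and artemisinin wells for full effect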; settings: P. falciparum HB3 in erythrocytes, SYBR Green DNA, 72 h; at 28.5 µM (top of the series) unless noted
# Method in brief: as §1
# [6] = High-throughput drug toxicity screening in the BPDCN cell line Gen2.2 (AID 1224824); settings: Gen2.2 BPDCN cells; at 45.8 µM (top of the series) unless noted;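 also: cells exposed to compounds for 48 h before reading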
# Method in brief: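 Gen2.2 cells (500/well) in phenol red-free RPMI with 10% FBS were exposed to compounds for 48 h at 37 °C, 5% CO2. Viability was read by CellTiter-Glo luminescence and normalized to DMSO (100%) and 9.2 uM bortezomib (0%).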
# [7] = qHTS assay for small molecule agonists of the antioxidant response element (ARE) signaling pathway measured by Nrf2-dependant transcriptional activity (AID 720636; active = well fitted curve in the direction sought with a large enough effect in the repeat runs; an effect the other way counts as inactive or inconclusive; also: % of control where 0% means no effect)
# Method in brief: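 ARE-luc HepG2 cells carrying an Nrf2-responsive luciferase reporter, in medium with 1% dialyzed FBS, exposed to compound for 16 hr at 37 C, 5% CO2. Luminescence read 30 min after ONE-Glo addition.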
# [8] = qHTS assay for small molecule antagonists of the retinoid-related orphan receptor gamma (ROR-gamma) signaling pathway - cell viability counter screen (AID 720652; active = well fitted curve in the direction sought with a large enough effect in the repeat runs; an effect the other way counts as inactive or inconclusive;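 also: compound exposure lasted 16 hr before ATP read; % is scaled to controls: 0 for no effect and ±100 for the full control effect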)
# Method in brief: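 Luminescence from CellTiter-Glo after 30 min at room temperature reported cellular ATP as the cytotoxicity measure. Cells were the CHO reporter line with doxycycline-induced ROR-gamma expression, exposed to compound for 16 hr at 37 C.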
# [9] = qHTS assay for small molecule agonists of the antioxidant response element (ARE) signaling pathway measured by Nrf2-dependant transcriptional activity - cell viability counter screen (AID 720653; active = well fitted curve in the direction sought with a large enough effect in the repeat runs; an effect the other way counts as inactive or inconclusive; also: potency is read from the fitted curve at half-maximal effect; as to max response: % is scaled to controls: 0 for no effect and ±100 for the full control effect); settings: ARE-bla HepG2 viability, CellTiter-Glo ATP luminescence, 16 h; max response: stronger effect = lower value
# Method in brief: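 ARE-bla HepG2 cells treated with compounds for 16 h at 37C; this counter screen measures viability as intracellular ATP by CellTiter-Glo luminescence after 30 min at room temperature.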
# [10] = qHTS assay for cell viability of HEK293 cells (AID 743288; active = well fitted curve in the direction sought with a large enough effect; an effect the other way counts as inactive or inconclusive; also: nearly all actives have a fitted effect of over 50% in size; also: potency is read from the fitted curve at half-maximal effect; as to max response: % is scaled to controls: 0 for no effect and ±100 for the full control effect); settings: ATP luminescence (CellTiter-Glo), 18 h; max response: stronger effect = lower value
# Method in brief: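 Parental HEK293 cells were seeded at 2,000 cells/well, rested at least 5 h at 37 C, then exposed to compounds in DMSO for 18 h at 37 C. Viability was read as ATP-dependent luciferase luminescence after 30 min at room temperature.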
# [11] = qHTS assay for cell viability of the p53RE-bla HCT-116 cell line (AID 743292; active = well fitted curve in the direction sought with a large enough effect; an effect the other way counts as inactive or inconclusive; also: nearly all actives have a fitted effect of over 55% in size; also: potency is read from the fitted curve at half-maximal effect)
# Method in brief: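 CellSensor p53RE-bla HCT-116 cells (4,000/well) pre-incubated 5 h at 37 C, then exposed to compounds in DMSO for 16 h at 37 C. Viability read as ATP content by CellTiter-Glo luminescence after 30 min at room temperature.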
# [12] = qHTS profiling for inhibitors of Plasmodium falciparum (3D7) proliferation (AID 743322);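 also: infected erythrocytes exposed to compound for 72 h before lysis; 100% = DMSO vehicle wells and 0% = 0.29 µM artemisinin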; settings: P. falciparum 3D7 proliferation; at 28.7 µM (top of the series) unless noted
# Method in brief: as §1
# [13] = qHTS profiling for inhibitors of Plasmodium falciparum (HB3) proliferation (AID 743324; active = well fitted curve in the direction sought with a large enough effect; an effect the other way counts as inactive or inconclusive;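 also: 100% = DMSO vehicle wells and 0% = artemisinin-treated control wells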); settings: Plasmodium falciparum HB3 blood-stage proliferation; at 28.7 µM (top of the series) unless noted
# Method in brief: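 P. falciparum HB3 grown in erythrocytes (0.3% parasitemia, 2.5% hematocrit final) with compound for 72 h at 37 C, 5% CO2. Parasite DNA detected by SYBR Green after saponin/triton lysis overnight; normalized to 0.29 uM artemisinin and DMSO.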
# [14] = qHTS for compounds that reverse cellular toxicity of Amyloid beta (A-beta) peptide in yeast: LOPAC Validation Assay (AID 720559; active = well fitted curve in the direction sought with a large enough effect; an effect the other way counts as inactive or inconclusive;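 also: plate controls were DMSO for no effect and equimolar ferric chloride plus clioquinol rescue for full effect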)
# Method in brief: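 Yeast cells expressing toxic A-beta were combined with pinned compounds in growth medium and incubated 48 hr at 30 C. Growth was read as absorbance at 600 nm and normalized to DMSO and to an equimolar FeCl3/clioquinol positive control.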
# [15] = qHTS for Activators of Parkin Expression: LOPAC Validation Assay (NLuc Reporter) (AID 720572; active = well fitted curve in the direction sought with a large enough effect; an effect the other way counts as inactive or inconclusive;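 also: 0% = DMSO and 100% = positive control compound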)
# Method in brief: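 Neuronal cells with a Parkin promoter-driven FLuc/NLuc coincidence reporter were treated 24 h at 37 C in 7-point dose response (LOPAC). NLuc luminescence read after FLuc; signals normalized to DMSO and positive control (100%).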
# [16] = qHTS for Activators of Parkin Expression: LOPAC Validation Assay (FLuc Reporter) (AID 720573; active = well fitted curve in the direction sought with a large enough effect; an effect the other way counts as inactive or inconclusive;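 also: 0% = DMSO and 100% = positive control compounds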)
# Method in brief: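 Neuronal cell line stably carrying FLuc/NLuc coincidence reporter under Parkin promoter; cells plated 24 h, then compounds added in 7-point dose response for 24 h at 37 C. FLuc luminescence read; normalized to DMSO and positive control (100%).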
# [17] = biological target: T1, Hexokinase-4 (Homo sapiens) + Glucokinase regulatory protein (Homo sapiens) (UniProt P35557+Q14397); assay: qHTS assay for inhibitors of recombinant human GCK-GKRP interaction: Diaphorase-coupled assay (AID 743205; active = well fitted curve in the direction sought with a large enough effect; an effect the other way counts as inactive or inconclusive)
# T1 sequence (P35557 whole entry, looked up): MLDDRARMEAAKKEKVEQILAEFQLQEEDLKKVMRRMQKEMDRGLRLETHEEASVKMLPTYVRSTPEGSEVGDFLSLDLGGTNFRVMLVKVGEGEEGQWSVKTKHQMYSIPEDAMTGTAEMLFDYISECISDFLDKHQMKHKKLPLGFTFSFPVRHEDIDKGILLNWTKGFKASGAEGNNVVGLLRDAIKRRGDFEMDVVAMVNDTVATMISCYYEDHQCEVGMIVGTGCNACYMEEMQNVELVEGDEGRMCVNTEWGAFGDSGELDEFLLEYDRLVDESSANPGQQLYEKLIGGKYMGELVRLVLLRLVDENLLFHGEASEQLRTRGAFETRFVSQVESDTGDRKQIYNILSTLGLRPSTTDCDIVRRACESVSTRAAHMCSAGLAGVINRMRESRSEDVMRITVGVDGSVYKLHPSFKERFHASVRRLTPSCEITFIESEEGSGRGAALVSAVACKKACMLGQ
# T1 sequence (Q14397 whole entry, looked up): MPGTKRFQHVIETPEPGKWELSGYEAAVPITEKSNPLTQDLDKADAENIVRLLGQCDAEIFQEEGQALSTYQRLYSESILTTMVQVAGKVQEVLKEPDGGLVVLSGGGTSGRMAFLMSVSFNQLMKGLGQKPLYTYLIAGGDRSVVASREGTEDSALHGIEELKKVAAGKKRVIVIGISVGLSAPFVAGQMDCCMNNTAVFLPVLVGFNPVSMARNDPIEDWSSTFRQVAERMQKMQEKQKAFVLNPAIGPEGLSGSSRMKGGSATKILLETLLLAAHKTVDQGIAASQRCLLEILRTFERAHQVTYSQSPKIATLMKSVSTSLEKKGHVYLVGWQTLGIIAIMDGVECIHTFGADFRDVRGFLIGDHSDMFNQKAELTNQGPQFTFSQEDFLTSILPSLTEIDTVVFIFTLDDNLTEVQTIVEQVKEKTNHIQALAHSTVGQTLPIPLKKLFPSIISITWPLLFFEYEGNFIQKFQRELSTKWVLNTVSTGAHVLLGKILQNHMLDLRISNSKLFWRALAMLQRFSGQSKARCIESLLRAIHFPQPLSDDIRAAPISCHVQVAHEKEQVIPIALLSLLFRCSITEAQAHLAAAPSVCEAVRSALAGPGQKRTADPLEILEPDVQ
# Method in brief: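 GST-GCK (10 nM) with FLAG-GKRP (10 nM), 5 mM glucose and 0.4 mM ATP in pH 7.6 Hepes; compounds preincubated 20 min with substrate. G6PDH/diaphorase coupling converts resazurin to resorufin, read kinetically (ex 525/em 590 nm) for 30 min.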
# [18] = biological target: T1, Hexokinase-4 (Homo sapiens) + Glucokinase regulatory protein (Homo sapiens); assay: qHTS assay for inhibitors of recombinant human GCK-GKRP interaction: HTRF assay (AID 743207; active = well fitted curve in the direction sought with a large enough effect; an effect the other way counts as inactive or inconclusive;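 also: 0% = DMSO with GCK present and -100% = DMSO wells lacking GCK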)
# Method in brief: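 GST-GCK and FLAG-GKRP (5 nM each) were combined with 2 uM S6P in pH 7.1 Hepes/MgCl2/KCl/DTT buffer, then compound and anti-FLAG XL665/anti-GST K antibodies were added. After 60 min at room temperature, HTRF 665/615 nm emission was read.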
compound,measurement,setting,value
O=C(NCCO[N+](=O)[O-])c1cccnc1,max response,[1],-6.52% (inactive)
same,"parasite growth, % of DMSO control",[2],102%
same,"parasite growth remaining, % of DMSO control (lower = more inhibition)",[3],87%
same,"parasite growth, % of control (lower = inhibition)",[4],118%
same,"growth, % of control",[5],108%
same,"cell viability, % of control (lower = more cytotoxic)",[6],178%
CCc1nc(N)nc(N)c1-c1ccc(Cl)cc1,Potency,[7],inactive
same,outcome,[8],inactive
same,Potency,[9],11.2 µM (active)
same,max response,[1],14.3% (inactive)
same,Potency,[10],10 µM (active) and 12.6 µM (active)
same,Potency,[11],28.2 µM (active)
same,remaining parasite growth % (stronger effect = lower value),[12],-1.1%
same,"remaining proliferation (% of control), lower = more inhibition",[13],3.84%
same,"parasite growth remaining, % of DMSO control (lower = more inhibition)",[3],83.6%
same,"parasite growth, % of control (lower = inhibition)",[4],85.4%
same,"growth, % of control",[5],18.1%
same,"cell viability, % of control (lower = more cytotoxic)",[6],136%
O=c1c(O)c(-c2cc(O)c(O)c(O)c2)oc2cc(O)cc(O)c12,outcome,[14],inactive
same,outcome,[15],inactive
same,Potency,[16],inactive
same,outcome,[17],inactive
same,outcome,[18],inactive
same,max response,[1],4.63% (inactive)
same,"parasite growth remaining, % of DMSO control (lower = more inhibition)",[3],85.3%
same,"growth, % of control",[5],106%
same,"cell viability, % of control (lower = more cytotoxic)",[6],54.4%
CCCCc1ccc2nc(NC(=O)OC)[nH]c2c1,max response,[1],5.64% (inactive)
same,"parasite growth, % of DMSO control",[2],49.5%
same,"parasite growth remaining, % of DMSO control (lower = more inhibition)",[3],85.9%
same,"parasite growth, % of control (lower = inhibition)",[4],56.6%
same,"growth, % of control",[5],27.6%
same,"cell viability, % of control (lower = more cytotoxic)",[6],47.1%
O=c1oc2cc(O)ccc2s1,max response,[1],-6.04% (inactive)
same,"parasite growth, % of DMSO control",[2],85.1%
same,"parasite growth remaining, % of DMSO control (lower = more inhibition)",[3],123%
same,"parasite growth, % of control (lower = inhibition)",[4],54.9%
same,"growth, % of control",[5],99.9%
same,"cell viability, % of control (lower = more cytotoxic)",[6],68.5%
O=C1NC(=O)C(c2ccccc2[N+](=O)[O-])=C1Nc1ccc(O)c(Cl)c1,outcome,[14],inactive
same,outcome,[15],inactive
same,Potency,[16],inactive
same,outcome,[17],inactive
same,outcome,[18],inactive
same,"parasite growth, % of DMSO control",[2],68.6%
same,"parasite growth remaining, % of DMSO control (lower = more inhibition)",[3],87.1%
same,"parasite growth, % of control (lower = inhibition)",[4],106%
same,"growth, % of control",[5],125%
same,"cell viability, % of control (lower = more cytotoxic)",[6],124%
CCCOc1ccc2nc(NC(=O)OC)[nH]c2c1,max response,[1],-3.98% (inactive)
same,"parasite growth, % of DMSO control",[2],82.7%
same,"parasite growth remaining, % of DMSO control (lower = more inhibition)",[3],92%
same,"parasite growth, % of control (lower = inhibition)",[4],126%
same,"growth, % of control",[5],99.5%
same,"cell viability, % of control (lower = more cytotoxic)",[6],86.8%
CC(C)[C@H](N)C(=O)OCCOCn1cnc2c(=O)[nH]c(N)nc21,max response,[1],18.3% (inactive)
same,"parasite growth, % of DMSO control",[2],102%
same,"cell viability, % of control (lower = more cytotoxic)",[6],57%
C=C(c1ccc(C(=O)O)cc1)c1cc2c(cc1C)C(C)(C)CCC2(C)C,max response,[1],3.99% (inactive)
same,"parasite growth, % of DMSO control",[2],70%
same,"parasite growth remaining, % of DMSO control (lower = more inhibition)",[3],81.7%
same,"parasite growth, % of control (lower = inhibition)",[4],105%
same,"growth, % of control",[5],76.8%
same,"cell viability, % of control (lower = more cytotoxic)",[6],577%
Cc1cc(=O)oc2cc(O)ccc12,max response,[1],14.2% (inactive)
same,"parasite growth, % of DMSO control",[2],85.5%
same,"parasite growth remaining, % of DMSO control (lower = more inhibition)",[3],101%
same,"parasite growth, % of control (lower = inhibition)",[4],107%
same,"growth, % of control",[5],105%
same,"cell viability, % of control (lower = more cytotoxic)",[6],183%
Clc1ccc(C(Cn2ccnc2)OCc2ccsc2Cl)c(Cl)c1 (configuration not stated),Potency,[1],6.31 µM (active)
same,"parasite growth, % of DMSO control",[2],4.99%
same,"parasite growth remaining, % of DMSO control (lower = more inhibition)",[3],7.57%
same,"parasite growth, % of control (lower = inhibition)",[4],15.9%
same,"growth, % of control",[5],8.47%
same,"cell viability, % of control (lower = more cytotoxic)",[6],75.4%
CS(=O)(=O)OCCCCOS(C)(=O)=O,Potency,[7],inactive
same,outcome,[8],inactive
same,max response,[9],-5.06% (inactive) and -4.65% (inactive) and 2.24% (inactive)
same,max response,[1],7.28% (inactive)
same,max response,[10],-9.44% (inactive) and 3.38% (inactive) and -6.4% (inactive)
same,Potency,[11],inactive
same,"parasite growth, % of DMSO control",[2],89.8%
same,"parasite growth remaining, % of DMSO control (lower = more inhibition)",[3],77.1%
same,"parasite growth, % of control (lower = inhibition)",[4],79.3%
same,"growth, % of control",[5],106%
same,"cell viability, % of control (lower = more cytotoxic)",[6],84.6%
